NR5A2 inv ag – LRH-1 (NR5A2) inverse agonists, primary screen, cell-based, luminescence, HEK293T, StAR-luciferase reporter | Nuclear receptor subfamily 5 group A member 2 (Homo sapiens), O00482 | LRH-1 transfected, 24 h | inhibition, % at 3.6 µM | 360,000 tested, 0.13% active;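 active = inhibition above the mean inhibition of all tested compounds plus 3 SD, cut at about 73% in these data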;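 note: 0% = DMSO wells and 100% = reporter-only cells lacking LRH-1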
NCOA3 inh – SRC3 coactivator transcriptional activity inhibitors, primary screen, cell-based, luminescence; inhibition, % at 3.6 µM; AID 588352, 2011; 360,000 tested, 0.17% active; HEK293 GAL4-SRC3 luciferase reporter;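 active = inhibition above a per-campaign cutoff, the mean of all compounds plus 3 SD, cut at about 60% in these data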;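 note: 0% = DMSO-treated cells and 100% = gossypol-treated cells at 36 µM; higher means less SRC3-driven luciferase light from the GAL4 reporter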
NCOA1 inh – SRC1 coactivator transcriptional activity inhibitors, primary screen, cell-based, luminescence; Nuclear receptor coactivator 1 (Homo sapiens), Q15788; HEK293 GAL4-SRC1 luciferase reporter; inhibition, % at 3.6 µM; 360,000 tested, 0.12% active;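 active = inhibition above the campaign mean plus 3 SD, with each screening campaign given its own cutoff, cut at about 60% in these data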;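 note: 0% = DMSO treated cells and 100% = gossypol at 36 µM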
NR2F2 inh – NR2F2 transcriptional activity inhibitors, primary screen, cell-based, luciferase reporter, HEK293T, luminescence; HEK293T NGFI-A luciferase reporter; inhibition, % at 8.6 µM; 370,000 tested, 0.7% active; COUP transcription factor 2 (Homo sapiens), P24468;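 active = inhibition above a per-plate cutoff, mean inhibition of test wells between control levels plus 3 SD, cut at about 38% in these data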;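 note: cells cotransfected with COUP-TFII expression vector driving the NGFI-A reporter; 0% = median of COUP-TF2 test wells and 100% = reporter-only cells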
Gli-Sufu antag – Gli-Sufu pathway antagonists, primary screen, luciferase luminescence, Sufu-KO-LIGHT cells, uHTS; inhibition, % at 5 µM; Sufu-KO-LIGHT fibroblasts, Gli luciferase reporter luminescence; AID 588413, 2011; 340,000 tested, 0.74% active;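 active = inhibition above about 55%, limit read from the data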;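 note: 0% = DMSO-treated cells and 100% = wells with medium but no cells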
NCOA2 inhibitor – inhibition of GAL4-SRC2 driven luciferase reporter, primary screen, SRC2 inhibitor project, cell-based, luminescence | Nuclear receptor coactivator 2 (Homo sapiens), Q15596 | HEK293 GAL4-SRC2 luciferase reporter | inhibition, % at 9 µM | 370,000 tested, 0.17% active | AID 651957, 2012;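 active = inhibition above the mean inhibition of all tested compounds plus 3 SD, set per campaign, cut at about 52% in these data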;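 note: 0% = DMSO treated cells and 100% = cells given Gossypol at 36 µM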
An asterisk follows results filed as active. Shown are actives, neighbours in structure and some others; about 1.3% of the full set was active somewhere.

For CSc1ccccc1C(=O)Nc1nc2ccccc2[nH]1 the results were NR5A2 inv ag -97, NCOA3 inh -87, NCOA1 inh -74, NR2F2 inh -27, Gli-Sufu antag -61 and NCOA2 inhibitor -63.
Screening COC(=O)[C@]12C[C@H](CC(=O)N3CCN(C(=O)C4CC4)CC3)C(=O)N(CCc3ccc(OC)c(OC)c3)C1=C[C@H](C1CCCC1)O[C@@H]2C returned NR2F2 inh -5 and NCOA2 inhibitor 2.
CCOC(=O)N1CCN(C(=O)C2CCCN(Cc3nc(-c4ccc(Cl)cc4)oc3C)C2)CC1 (centres undefined) was read as NR5A2 inv ag 42, NCOA3 inh 3, NCOA1 inh 19, NR2F2 inh 73*, Gli-Sufu antag 9 and NCOA2 inhibitor 10.
CC(C)CNC(=O)OCc1cn(Cc2ccc(Cl)cc2)nn1 was read as NR2F2 inh 2 and NCOA2 inhibitor -19.
Screening O=C(O)C1CC=CCC1C(=O)Nc1ccc2c(c1)OCCO2 (centres undefined) returned NR5A2 inv ag 55, NCOA3 inh 55, NCOA1 inh 40, NR2F2 inh 25, Gli-Sufu antag 9 and NCOA2 inhibitor 56*.
Screening Cc1nnc(-c2ccccc2)c(=O)n1/N=C/c1c(O)ccc2ccccc12 returned NR5A2 inv ag 20, NCOA3 inh 74*, NCOA1 inh 55, NR2F2 inh 2, Gli-Sufu antag 91* and NCOA2 inhibitor 46.
Screening COC(=O)[C@@]12CCCCC3=C1N(CCC3)C(=O)[C@H]2CC(=O)N1CCCCC1 returned NR2F2 inh -1 and NCOA2 inhibitor 0.
For CC(=O)N1CCN(C(=O)c2ccc(CNC(=O)c3cccc(Br)c3)cc2)CC1 the results were NR2F2 inh -5 and NCOA2 inhibitor 1.
Screening Cc1ccc(/C=C2\SC(=S)N(CCCC(=O)Nc3ccc(O)cc3)C2=O)cc1 returned NR5A2 inv ag 9, NCOA3 inh 47, NCOA1 inh 23, NR2F2 inh 31, Gli-Sufu antag 42 and NCOA2 inhibitor 67*.
`Cc1ccc(NC(=O)N2CCc3ccccc32)cc1` gave NR5A2 inv ag -123, NCOA3 inh -81, NCOA1 inh -84, NR2F2 inh -30, Gli-Sufu antag -118 and NCOA2 inhibitor -32.
`CCOC(=O)c1ccc(-c2ccc(N3C(c4cccc(OC)c4)=Cc4ccc(F)cc4C3CC(C)=O)cc2)cc1F` (centres undefined) gave NR5A2 inv ag 21, NR2F2 inh 16 and NCOA2 inhibitor 60*.
NNC(=O)COc1ccc(-c2nccc(-c3ccc(F)cc3)n2)cc1 was read as NR5A2 inv ag 13, NCOA3 inh -3, NCOA1 inh -32, NR2F2 inh 15, Gli-Sufu antag 18 and NCOA2 inhibitor 53*.
For Cc1nnc(NC(=O)CSc2ncnc3c2cnn3-c2ccccc2C)s1 the results were NR5A2 inv ag -12, NCOA3 inh 9, NCOA1 inh -14, NR2F2 inh 10, Gli-Sufu antag 1 and NCOA2 inhibitor -26.
For CCOC(=O)[C@]12CCCCC/C=C\1N(Cc1ccc(OC)cc1)C(=O)[C@H]2CC(=O)NCCCCc1ccccc1 the results were NR2F2 inh 0 and NCOA2 inhibitor -3.
`Cc1cccc(NC(=S)NNc2ncc(C(F)(F)F)cc2Cl)c1` gave NR5A2 inv ag -6, NCOA3 inh 14, NCOA1 inh 6, NR2F2 inh 32, Gli-Sufu antag 3 and NCOA2 inhibitor 50.
Screening COc1ccccc1-c1nnc(Nc2nc3c(OC)cccc3s2)o1 returned NR5A2 inv ag 36, NCOA3 inh -25, NCOA1 inh -72, NR2F2 inh -27, Gli-Sufu antag 89* and NCOA2 inhibitor -22.
Screening CS(=O)(=O)N[C@@H]1C[C@@H]2O[C@@H](CO)CC[C@@H]2O[C@@H]1CCc1ccc(/C=C/c2ccccc2)cc1 returned NR2F2 inh 3 and NCOA2 inhibitor 4.
`CCn1c(SCC(=O)Nc2ccccc2-c2ccccc2)nnc1-c1ccc(Cl)cc1` gave NR2F2 inh -8 and NCOA2 inhibitor -10.
`CC(=O)c1cc(-c2ccc3nonc3c2)c(=O)n2c1CCC2` gave NR2F2 inh -2 and NCOA2 inhibitor -8.
`O=C(NC1CCCCC1)C(c1ccco1)N(CCc1ccccc1)C(=O)C(F)(F)F` (centres undefined) gave NR5A2 inv ag -5, NCOA3 inh 18, NCOA1 inh -16, NR2F2 inh 2, Gli-Sufu antag 0 and NCOA2 inhibitor -30.
`COC(=O)C[C@@H]1CC[C@H]2[C@H](COc3ccc(NC(=O)C4CCC4)cc3C(=O)N2C)O1` gave NR2F2 inh 7 and NCOA2 inhibitor -25.
Screening Cc1ccc(S(=O)(=O)NC(CC(C)C)C(=O)NCC(c2ccco2)N2CCCCC2)cc1 (centres undefined) returned NR5A2 inv ag 38, NCOA3 inh 72*, NCOA1 inh 65* and Gli-Sufu antag 16.
For COc1cccc2c1C(=O)c1c(O)c3c(c(O)c1C2=O)C[C@@](O)(C(=O)CO)C[C@@H]3O[C@H]1C[C@H](N)[C@@H](O)[C@H](C)O1 the results were NR5A2 inv ag 89*, NCOA3 inh -2, NCOA1 inh -33 and Gli-Sufu antag 68*.
For Cn1c(=O)cc(OCCCC(=O)NCc2ccccn2)c2ccccc21 the results were NR5A2 inv ag 25, NCOA3 inh 3, NCOA1 inh 15, NR2F2 inh -36, Gli-Sufu antag 2 and NCOA2 inhibitor -35.
For NC(=O)c1c(N)[nH]c(C(=O)c2ccccc2)c1-c1ccccc1C(F)(F)F the results were NR2F2 inh -7.
Screening O=C(Nc1nc(-c2ccccn2)cs1)c1ccc(Cl)s1 returned NR5A2 inv ag 15, NCOA3 inh 4, NCOA1 inh 0, NR2F2 inh 2, Gli-Sufu antag 76* and NCOA2 inhibitor -20.
CC[n+]1c(/C=C/N(C)c2ccccc2)n(-c2ccccc2)c2ccc(-c3nc4ccccc4s3)cc21 was read as NR5A2 inv ag 90*, NCOA3 inh 83*, NCOA1 inh 82* and Gli-Sufu antag 91*.
`COc1cc(CN2CCN(CC#Cc3ccccc3)CC2CCO)cc(OC)c1` (centres undefined) gave NR5A2 inv ag 8, NCOA3 inh -4, NCOA1 inh 15, NR2F2 inh 18, Gli-Sufu antag 57* and NCOA2 inhibitor 18.
